The list is not random: actives were taken first. Their share in the collection is about 3.3%.
PHOSPHO1 block – blocks human PHOSPHO1 phosphatase activity. recombinant PHOSPHO1, absorbance phosphatase assay. inhibition, % at 13.3 µM. 1.1% of 290,000 active. AID 1565; in the data active = inhibition above about 60%
Efflux pump mplx – blocks antifungal efflux pumps in multiplex yeast assay | S. cerevisiae Candida pump triplex, Nile Red efflux | inhibition, % at 10 µM | 0.44% of 330,000 active | AID 485275;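 active = plate passing quality check with inhibition over a set limit, or well fluorescence over plate mean plus 4 SD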;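 also: Nile Red retained in pooled yeast measured as flow cytometry median fluorescence; higher means more Nile Red kept so more efflux inhibition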
Cardio protect – modulators protecting cardiomyocytes from myocardial damage; AID 588492; protection from H2O2 cell death, % at 20 µM; H9c2 cardiomyocytes, H2O2 injury protection, ATPLite, 2 h; 0.63% of 360,000 active;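 active = compounds giving at least 50% protection of heart cells from peroxide-induced death in the single-dose screen, raw or plate-pattern-corrected value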
Calb FLC – C. albicans growth modulation with fluconazole; C. albicans CaCi-2 (fluconazole-resistant clinical isolate) + fluconazole, Alamar Blue growth, 48 h; growth inhibition, % (concentration not given with the values); 0.57% of 300,000 active; AID 1979;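 active = growth inhibition above about 58% in most replicates, limit read from the data, passing the limit was not always enough; inconclusive = exactly half the replicates above a set limit; inactive = most replicates below a set limit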;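 also: all wells also contain fluconazole at 8 µg/ml as a sub-toxic cotreatment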
KCC2 mod – modulators of human KCC2 chloride dependent transport; B-score of Tl+ flux slope (higher = more flux/activation; lower = inhibition) at 10 µM; 2.2% of 190,000 active; KCC2 cells, thallium flux FluoZin-2 fluorescence; Q9H2X9; AID 1456;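 active = thallium flux slope and its plate-corrected score both differing from the plate sample mean at a set confidence after two filtering rounds, in either direction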;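 also: slope of fluorescence scaled to starting intensity during 10 to 20 s after thallium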
Target sequence (Q9H2X9 whole entry, looked up): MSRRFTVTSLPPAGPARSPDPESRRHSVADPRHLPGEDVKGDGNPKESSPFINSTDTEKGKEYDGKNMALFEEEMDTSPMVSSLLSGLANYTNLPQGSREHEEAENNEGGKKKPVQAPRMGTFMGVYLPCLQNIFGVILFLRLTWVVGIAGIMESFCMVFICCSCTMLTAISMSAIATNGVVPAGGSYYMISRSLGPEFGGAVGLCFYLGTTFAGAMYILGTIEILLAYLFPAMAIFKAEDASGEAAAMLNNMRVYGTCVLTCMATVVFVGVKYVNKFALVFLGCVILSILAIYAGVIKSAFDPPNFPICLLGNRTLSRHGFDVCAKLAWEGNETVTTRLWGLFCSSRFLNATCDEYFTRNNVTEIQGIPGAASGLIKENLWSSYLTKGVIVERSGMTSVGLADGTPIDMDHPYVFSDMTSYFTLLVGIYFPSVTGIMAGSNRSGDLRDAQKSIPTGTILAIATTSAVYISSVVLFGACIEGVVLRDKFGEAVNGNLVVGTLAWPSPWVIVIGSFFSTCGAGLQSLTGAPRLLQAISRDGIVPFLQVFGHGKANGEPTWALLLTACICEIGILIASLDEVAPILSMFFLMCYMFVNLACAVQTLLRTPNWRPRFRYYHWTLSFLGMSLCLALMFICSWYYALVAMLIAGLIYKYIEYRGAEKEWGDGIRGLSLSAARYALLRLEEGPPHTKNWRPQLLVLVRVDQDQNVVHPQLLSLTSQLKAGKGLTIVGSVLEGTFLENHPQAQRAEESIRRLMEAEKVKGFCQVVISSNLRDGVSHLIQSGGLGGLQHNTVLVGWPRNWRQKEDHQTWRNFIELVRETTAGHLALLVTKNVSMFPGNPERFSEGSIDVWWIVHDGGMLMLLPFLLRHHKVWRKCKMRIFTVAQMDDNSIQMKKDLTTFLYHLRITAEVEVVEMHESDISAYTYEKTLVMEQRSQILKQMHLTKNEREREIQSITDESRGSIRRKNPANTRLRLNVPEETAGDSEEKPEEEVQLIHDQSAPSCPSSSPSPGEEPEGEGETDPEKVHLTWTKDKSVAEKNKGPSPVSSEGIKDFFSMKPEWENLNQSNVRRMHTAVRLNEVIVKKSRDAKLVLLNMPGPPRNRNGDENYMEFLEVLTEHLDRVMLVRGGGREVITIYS
KCC2 sec1 – KCC2 (human) modulation, secondary assay. 15% of 3,700 active. HEK293-KCC2, thallium flux, FluoZin2 fluorescence; active compounds read high. normalised thallium flux (F/F0 slope) at 10 µM. shares compounds with KCC2 mod;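 active = thallium flux slope above the same plate's solvent-only control mean plus 3 SD; inconclusive = the two replicate wells disagree; inactive = no significant difference from solvent-only control wells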
KCC2 bumet counter – bumetanide-insensitive thallium flux in KCC2 cells with ouabain, counter-screen | 49% of 3,700 active | HEK293-KCC2 + bumetanide/ouabain, thallium flux FluoZin2; active compounds read high | shares compounds with KCC2 mod | AID 1714 | normalized thallium flux at 10 µM;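 active = thallium entry rate above the same plate's blocked-transporter control wells by more than 3 SD; inconclusive = the two repeat wells disagree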;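 also: raw slope of fluorescence over initial fluorescence between 10 and 20 s after thallium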
KCC2 secondary2 – confirmation of human KCC2 transport modulators. shares compounds with KCC2 mod. HEK293-KCC2, thallium flux FluoZin2 fluorescence; actives lie on both sides; F/F0 rise rate, 10–20 s post-thallium. normalized thallium flux at 10 µM. AID 1715. 23% of 3,700 active;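 active = thallium flux slope more than 3 SD above or below the plate's solvent-only control mean, mostly below; inconclusive = the two repeat wells disagreed; inactive = no significant shift from solvent-only controls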
HEK counter1 – counter-screen for KCC2 modulators: effect in parental HEK293 cells; shares compounds with KCC2 mod; AID 1716; 46% of 3,700 active; thallium flux rate (normalised fluorescence) at 10 µM; thallium flux FluoZin2, ouabain; baseline-ratio fluorescence slope, 10–20 s after thallium;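 active = thallium flux rate significantly above the same plate's solvent-only control wells, beyond their mean plus 3 SD; inconclusive = the two replicate wells gave conflicting results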
KCC2 retest ouab – modulates human KCC2 on retest with ouabain. raw Tl+ flux slope (below DMSO = inhibition, above = activation) at 10 µM. HEK293-KCC2, thallium flux FluoZin2 fluorescence; bidirectional: low = inhibitor, high = activator. AID 1717. shares compounds with KCC2 mod. 48% of 3,700 active;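 active = thallium flux slope beyond 3 SD from same-plate DMSO control mean in most replicates, usually higher, sometimes lower; inconclusive = repeat tests gave conflicting results; inactive = no significant difference from controls in most replicates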;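 also: slope of initial-normalized fluorescence between seconds 10 and 20 after thallium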
HEK293 Tl flux2 – counter-screen for KCC2 modulators: effect in parental HEK293 cells. thallium flux slope at 10 µM. 33% of 3,700 active. shares compounds with KCC2 mod. thallium flux FluoZin-2 fluorescence slope;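 active = thallium flux slope above the same plate's solvent-control mean plus 3 SD in both duplicate wells; inconclusive = duplicate wells that disagreed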;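 also: run without ouabain in cells lacking the KCC2 cotransporter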
Hits are given with their value; i = inactive; ? = inconclusive; nt = no result given.

SMILES	PHOSPHO1 block	Efflux pump mplx	Cardio protect	Calb FLC	KCC2 mod	KCC2 sec1	KCC2 bumet counter	KCC2 secondary2	HEK counter1	KCC2 retest ouab	HEK293 Tl flux2
Cc1ccc(-n2cc(-c3ccccc3)c3c(=O)[nH]cnc32)cc1	i	i	i	i	i	nt	nt	nt	nt	nt	nt
Cc1cccc(C)c1Nc1nnc(SCC(=O)Nc2ncc(C(F)(F)F)cc2Cl)s1	i	i	i	i	-6.5	0.0057	i	0.025	?	0.014	i
CCCC(=O)Oc1ccc(C2NC(=O)c3ccccc3O2)cc1 (centres undefined)	i	i	i	i	nt	nt	nt	nt	nt	nt	nt
Nc1ccc(C(=O)O)cc1[N+](=O)[O-]	i	i	i	i	i	nt	nt	nt	nt	nt	nt
O=[N+]([O-])c1ccc(Sc2cccc[n+]2[O-])c2nonc12	i	nt	i	i	8.4	i	0.023	i	0.015	i	?
COc1ccccc1CCNC(=O)c1ccc(Br)s1	i	i	i	i	nt	nt	nt	nt	nt	nt	nt
Cc1nn(-c2ccccc2)c(C)c1/C=N/n1c(-c2ccccc2Br)n[nH]c1=S	i	i	i	i	10.2	i	0.0416	i	0.0114	?	?
CCOC(=O)/C(C#N)=C1/C=C(C)NC(c2ccccc2O)=N1	i	i	i	i	-3.8	i	i	0.022	0.0053	0.013	?
COc1ccc2occ(C(=O)c3cccs3)c2c1	i	i	i	i	nt	i	0.0071	i	i	i	i
S=c1nc2[nH]c3ccccc3c2n[nH]1	nt	nt	i	nt	nt	nt	nt	nt	nt	nt	nt
COCCN(Cc1nc(C(c2ccccc2)c2ccccc2)no1)C(C)C	i	i	i	i	nt	nt	nt	nt	nt	nt	nt
CC(C)Cn1c(-c2csc3ccccc23)n[nH]c1=S	106	i	i	i	4.9	i	0.019	i	0.018	?	0.015
O=C(CCc1nnc(-c2ccc(-c3ccccc3)cc2)o1)NCCc1ccccn1	i	i	i	i	-3.2	i	i	i	i	?	?
N#Cc1cccc(NC(=O)Cn2cnc(S(=O)(=O)N3CCCC3)c2)c1	i	i	i	i	nt	nt	nt	nt	nt	nt	nt
CCOCCCN(C(=O)Cn1nnc(-c2ccc(C)o2)n1)C(C(=O)NC1CCCC1)c1ccc(C)o1 (centres undefined)	i	nt	i	i	nt	nt	nt	nt	nt	nt	nt
Cc1nn(CC(=O)NCc2ccccc2)c(=O)c2ccccc12	i	i	i	i	i	nt	nt	nt	nt	nt	nt
CCCCOc1cccc(C(=O)NC(=S)Nc2cccc(C(F)(F)F)c2)c1	i	i	i	i	6.5	i	0.016	?	0.02	0.027	0.016
Cc1cc(C)c2nc(SCC(=O)NNC(=O)c3ccco3)c(C)cc2c1	i	i	i	i	4.8	i	0.021	i	0.0098	i	0.013
c1ccc(-c2nnc(CSc3nnc(-c4ccncc4)n3Cc3ccco3)o2)cc1	i	i	i	i	i	nt	nt	nt	nt	nt	nt
COc1ccc(N(CC(=O)NC2CC3CCC2C3)S(=O)(=O)c2ccccc2)cc1Cl (centres undefined)	i	i	i	i	nt	nt	nt	nt	nt	nt	nt
O=C(NC(=S)NC1CCCc2ccccc21)c1ccco1 (centres undefined)	i	i	i	i	63	0.03	0.17	0.046	0.097	0.11	0.035
COc1cccc(NC(=O)CN(C)C(=O)C2CC(=O)N(CCc3ccc(OC)c(OC)c3)C2)c1 (centres undefined)	nt	nt	i	nt	nt	nt	nt	nt	nt	nt	nt
Cc1ccc(C)c(N(C(=O)CCC(=O)Nc2cc(C)on2)C(C(=O)NC2CCCC2)c2ccco2)c1 (centres undefined)	i	i	i	i	-4.3	?	i	?	i	i	i
Cc1ccc2oc(-c3ccc(C)c(NC(=S)NC(=O)c4cccs4)c3)nc2c1	i	i	i	i	4.6	i	0.0116	i	?	?	i
N#C/C(=C\c1cc2c(cc1Br)OCO2)c1ccc(C(=O)O)cc1	i	i	i	i	nt	nt	nt	nt	nt	nt	nt
SMILES	PHOSPHO1 block	Efflux pump mplx	Cardio protect	Calb FLC	KCC2 mod	KCC2 sec1	KCC2 bumet counter	KCC2 secondary2	HEK counter1	KCC2 retest ouab	HEK293 Tl flux2
COC(=O)CNC(=S)NC(=O)c1ccc(C(C)(C)C)cc1	i	i	i	i	6.3	i	0.015	i	0.011	?	?
Cc1ccccc1C(=O)NC(=S)NCCC1=CCCCC1	i	i	i	i	4.4	i	0.016	i	0.026	0.027	?
c1nc2ccc(Cc3ccc4nc[nH]c4c3)cc2[nH]1	nt	i	i	i	nt	nt	nt	nt	nt	nt	nt
O=C(CCc1c[nH]c2ccccc12)N1CCN(S(=O)(=O)c2ccc([N+](=O)[O-])cc2)CC1	nt	nt	i	nt	nt	nt	nt	nt	nt	nt	nt
O=C(Nc1ccc(Cl)cn1)C1CCCN1S(=O)(=O)c1ccc(Cl)cc1 (centres undefined)	i	i	i	i	nt	i	i	i	?	i	i
CCOCCCNC(=O)/C(C#N)=C/c1cc(Br)c(O)c(Br)c1	i	nt	i	i	-4.01	i	i	i	i	i	i
Cc1ccccc1N(CC(=O)NCCSc1ccccn1)S(=O)(=O)c1ccccc1	i	i	i	i	-2.9	i	i	i	i	i	i
Cc1[nH]n(-c2ccc([N+](=O)[O-])cc2)c(=O)c1C=NCC1CCCO1 (centres undefined)	i	i	i	i	i	nt	nt	nt	nt	nt	nt
COc1ccc2c(c1OC)C(=O)N1C2SC(C)(C)[C@H]1C(=O)NC1CC1 (some centres undefined)	i	i	i	i	nt	nt	nt	nt	nt	nt	nt
O=C(Cn1c(-c2ccccc2)noc1=O)N1CCC(Cc2ccccc2)CC1	i	i	i	i	-5.2	i	i	0.028	i	0.015	i
NNC(=O)c1[nH]c2ccc([N+](=O)[O-])cc2c1-c1ccccc1	i	i	i	i	nt	nt	nt	nt	nt	nt	nt
O=S(=O)(NCC(c1cccnc1)N1CCN(Cc2ccccc2)CC1)c1ccc(F)cc1 (centres undefined)	i	i	i	i	nt	nt	nt	nt	nt	nt	nt
COc1cccc(C(=O)NCCN2CCN(c3ccccc3)CC2)c1	i	i	i	i	nt	nt	nt	nt	nt	nt	nt
Cc1ccc2nc(NC(=S)NC(=O)c3ccco3)sc2c1	i	i	i	i	64.4	0.0244	0.154	0.0568	0.0839	0.0761	0.0425
CCOC(=O)C1=NN(c2ccccc2)C2(S1)SC(C(C)=O)=C(C)N2c1ccccc1 (centres undefined)	i	i	i	?	nt	nt	nt	nt	nt	nt	nt
O=C(CCCC(=O)Nc1ccccc1Br)N/N=C/c1c(F)cccc1Cl	i	i	i	i	nt	nt	nt	nt	nt	nt	nt
CCOc1cc(CNn2nnnc2N)cc(Cl)c1OCC(=O)NC(C)(C)C	i	i	i	i	i	i	i	i	i	i	i
